PubChem BioAssay AID686954 (Sanford-Burnham Center for Chemical Genomics, 2013)
About 240 (0.8%) of roughly 30,000 compounds were called active.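 How the source made its calls: active means at 10 µM dose, at least 30% inhibition, measured as corrected fluorescence normalized to stimulator and neutral control wells; inactive means the rest.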 This excerpt belongs to a sample that is enriched for actives.

Each compound was assayed against Protein artemis (Homo sapiens) (UniProt Q96SD1) (assay: blockers of Artemis DNA hairpin overhang cleavage – biochemical, fluorescence intensity, FAM/BHQ-1 hairpin substrate, primary screen (AID 686954)). Settings: recombinant Artemis, quenched FAM hairpin cleavage fluorescence; at 10 µM; hits give high values.
Chain of Protein artemis (Homo sapiens) (Q96SD1 whole entry, looked up): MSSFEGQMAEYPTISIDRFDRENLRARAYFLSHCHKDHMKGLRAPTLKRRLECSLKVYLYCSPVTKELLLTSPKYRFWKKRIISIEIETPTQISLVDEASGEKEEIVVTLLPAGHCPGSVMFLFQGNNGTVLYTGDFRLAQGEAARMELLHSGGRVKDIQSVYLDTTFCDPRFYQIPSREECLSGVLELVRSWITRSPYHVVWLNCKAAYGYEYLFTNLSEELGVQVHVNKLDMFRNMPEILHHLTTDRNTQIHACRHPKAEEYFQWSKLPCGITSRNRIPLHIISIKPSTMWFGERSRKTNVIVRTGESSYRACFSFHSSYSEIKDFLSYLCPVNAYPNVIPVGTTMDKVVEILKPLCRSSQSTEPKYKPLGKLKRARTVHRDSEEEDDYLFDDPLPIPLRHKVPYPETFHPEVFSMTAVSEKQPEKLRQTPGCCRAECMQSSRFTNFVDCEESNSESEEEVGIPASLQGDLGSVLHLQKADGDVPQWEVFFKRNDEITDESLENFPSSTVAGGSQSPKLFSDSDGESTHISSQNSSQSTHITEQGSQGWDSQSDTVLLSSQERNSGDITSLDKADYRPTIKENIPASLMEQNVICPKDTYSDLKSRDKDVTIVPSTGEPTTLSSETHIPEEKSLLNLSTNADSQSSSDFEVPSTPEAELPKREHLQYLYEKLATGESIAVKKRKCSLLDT

Row | Compound | inhibition
1 | COC(=O)CSC1=C(C#N)C(c2ccccc2OC)C(C(=O)OC)C(=O)N1 (configuration not stated) | -3.1% (inactive)
2 | CCN(CC)CCN1C(=O)C(=O)/C(=C(/O)c2ccccc2)C1c1ccccc1F (configuration not stated) | 3.66% (inactive)
3 | CCOC(=O)Nc1sc(C(=O)N(C)C)c(C)c1C(=O)OCC | 7.1% (inactive)
4 | N#CCCn1cnc2ccccc21 | 0.47% (inactive)
5 | CC1(C)CCCC2=C1CC1C(=O)N(c3ccccc3)C(=O)C1C2 (configuration not stated) | -1.84% (inactive)
6 | O=C(O)C1CCN1C1CCCCC1 (configuration not stated) | 0.02% (inactive)
7 | CCC1(C)Cc2c(sc3nc(SC)nc(N)c23)CO1 (configuration not stated) | -3.48% (inactive)
8 | CC(C)Oc1ccc(C(=O)NC(C)(C)CO)cc1 | 1.84% (inactive)
9 | Cc1ccc(C(=O)Nc2c(C#N)c(C)c(C)n2Cc2ccccc2)cc1 | -5.83% (inactive)
10 | O=C(Nc1ccc(-n2ccnc2P(=O)(O)c2ccccc2)cc1)c1ccccc1Br | 4.42% (inactive)
11 | Cc1ccc(-n2c(C)cc(/C=N/Nc3ccc([N+](=O)[O-])cn3)c2C)c(C)c1 | 14.4% (inactive)
12 | COC(=O)/C=C/C(=O)NCc1ccco1 | 25.1% (inactive)
13 | Cc1cccc(N2CCN(C(c3ccccc3)c3nnnn3CC3CCCO3)CC2)c1C (configuration not stated) | 1.54% (inactive)
14 | CN1/C(=c2/s/c(=C3/C(=O)N(c4ccccc4)NC3=Nc3ccccc3)n(C)c2=O)C(C)(C)c2ccccc21 | 15.8% (inactive)
15 | COc1ccccc1NC(=O)CSc1nnc(C)n1CC1CCCO1 (configuration not stated) | 2.59% (inactive)
16 | COCCn1c(C)cc(C(=O)CSc2ncnc3sc4c(c23)CCC4)c1C | -1.83% (inactive)
17 | Cc1cc(C)c2c(-n3cccc3)c(NC(=O)OCc3ccccc3)sc2n1 | 0.14% (inactive)
18 | O=C1Nc2ccc(Br)cc2/C1=N/N=C/C1=C(N2CCOCC2)C(=C\c2ccccc2)/CC1 | 30.1% (active)
19 | COCCNCCOCCOc1cccc(OC)c1 | -0.71% (inactive)
20 | O=c1c2ccccc2nc2n1C(CSc1ccc(F)cc1)CN2 (configuration not stated) | -16.9% (inactive)
21 | CCC(=O)NC(Nc1nc2ccc(C)cc2s1)(C(=O)OC)C(F)(F)F (configuration not stated) | -8.44% (inactive)

Row | Compound | inhibition
22 | Cc1ccc(/C=N/NC(=O)c2sccc2OCc2ccc(F)cc2)cc1 | 22.2% (inactive)
23 | N=c1c2c3c(sc2nc2n1CCCCC2)CCCC3 | -6.19% (inactive)
24 | CC(C)NC(=O)C(=O)NCCCOC(C)C | -3.28% (inactive)
25 | CCOc1ccc2nc(SC(CC)C(=O)Nc3cc(C)on3)sc2c1 (configuration not stated) | -0.74% (inactive)
26 | CC1CN(c2nc(-c3ccccc3)nnc2-c2ccccc2)CC(C)O1 (configuration not stated) | 3.23% (inactive)
27 | O=c1c2ccccc2c(-c2ccc(F)cc2)nn1-c1ccc(C(F)(F)F)cc1 | 5.92% (inactive)
28 | O=C(NN1C(=O)C2C3C=CC(C4CC34)C2C1=O)c1ccc(Cl)cc1 (configuration not stated) | -4.12% (inactive)
29 | CCC1(CC)NC(=O)N(CC(=O)OCC(=O)Nc2ccc(C(F)(F)F)cc2)C1=O | 8.68% (inactive)
30 | Cc1cc(=O)n2c3c(cccc13)CCC2 | -4.67% (inactive)
31 | CCn1c(COc2ccccc2)nnc1SCC(=O)Nc1ccc2c(c1)OCCO2 | -7.11% (inactive)
32 | Cc1cc(N=CC2=C(O)CCCC2=O)no1 | -4.13% (inactive)
33 | COc1cc(C(=S)N2CCOCC2)cc(OC)c1OC(=O)c1cc([N+](=O)[O-])cc([N+](=O)[O-])c1 | 5.88% (inactive)
34 | COCCCNCC(=O)Nc1sc(C)c(C)c1C(=O)OC | 8.99% (inactive)
35 | CSC1=N/C(=C\C=C\c2cccs2)C(=O)S1 | 4.46% (inactive)
36 | COc1cccc(CNc2nc3nc4c(c(=O)n3[nH]2)CCC4)c1 | -6.09% (inactive)
37 | CN(C)CCNC(=O)Nc1cccc(Cl)c1Cl | -0.2% (inactive)
38 | CSc1ccc(C#N)cc1NC(=O)c1ccc(Cl)cc1 | -3.87% (inactive)
39 | CC(C)(CSc1nncn1/N=C/c1ccco1)NS(=O)(=O)c1ccc(Cl)cc1 | -7.17% (inactive)
40 | C=CCn1c(SCC(=O)c2c(N)n(C)c(=O)n(C)c2=O)nc2sc(CC)cc2c1=O | 9.01% (inactive)
41 | COc1ccc(/C(O)=C2/C(=O)C(=O)N(c3nc(C)c(C)s3)C2c2ccco2)cc1 (configuration not stated) | 8.17% (inactive)
42 | Cc1cccc(C(=O)N2CCCN(C(=O)c3cccc(C)c3)CC2)c1 | 4.29% (inactive)

Row | Compound | inhibition
43 | Cc1ccc(/C=N/NC(=O)C(NC(=O)c2ccccc2)c2n[nH]c(=O)c3ccccc23)cc1 (configuration not stated) | 10.5% (inactive)
44 | COc1ccc(C(=O)Nc2ccccc2C(=O)N/N=C/c2ccc(O)c(OC)c2)cc1 | 3.38% (inactive)
45 | COc1ccccc1NS(=O)(=O)N(C)C | 4.92% (inactive)
46 | Cc1ccsc1/C=C1\SC(N2CCOCC2)=NC1=O | -5.58% (inactive)
47 | CNS(=O)(=O)c1cnccc1N1CCN(c2cccc(C)c2)CC1 | 2.37% (inactive)
48 | CCC(C)NC(=O)c1ccccc1NC(=O)c1ccccc1N(C)S(C)(=O)=O (configuration not stated) | -0.77% (inactive)
49 | Fc1ccc(Br)cc1/C=N/n1cnnc1 | -9.95% (inactive)
50 | NC(=O)c1ccccc1NC(=O)c1ccccc1F | 3.21% (inactive)
51 | COc1ccc(-c2nn(-c3ccccc3)cc2C(=O)Nc2nccs2)cc1OC | 27.5% (inactive)
52 | C[C@H](NC(=O)NCCc1ccccc1)C(=O)O | -9.76% (inactive)
53 | O=C(/C=C/c1cc2c(cc1Br)OCO2)NCc1ccc(Cl)cc1 | -4.49% (inactive)
54 | CCCCOC(=O)Cn1c(=O)n(CC(=O)OCCCC)c2cc(C)ccc21 | 6.83% (inactive)
55 | CC(C)(C)Cc1nnc(NC(=O)c2cc(-c3ccccc3)nc3ccccc23)s1 | 13.6% (inactive)
56 | CCOC(=O)C(=O)Nc1nc(-c2ccccc2)c(CC)s1 | 2.06% (inactive)
57 | Cc1nnc(SCc2nc3ccccc3nc2C)s1 | -10.2% (inactive)
58 | O=C(/C=C/Nc1ccccc1OC(F)(F)F)C(F)(F)F | -11.1% (inactive)
59 | CC(C)(C)NS(=O)(=O)CC12CCC(CC1=O)C2(C)C (configuration not stated) | -3.02% (inactive)
60 | CCN(CC)c1nc(-c2ccccc2)cc(C(F)(F)F)c1C#N | -3.86% (inactive)
61 | CC(C)OC(=O)c1cc(NC(=O)C2C3CCC(O3)C2C(=O)O)cc(C(=O)OC(C)C)c1 (configuration not stated) | -5.25% (inactive)
62 | O=C(Cc1ccc(S(=O)(=O)N2CCCC2)s1)NC1CCCCCC1 | 0.64% (inactive)
